From PubChem BioAssay AID1080 (Emory University Molecular Libraries Screening Center, 2008)
Out of some 1,300 compounds screened, about 640 (49%) were called active.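 The calls were made as follows: active = cAMP induction above 50% in the main assay while under 30% in all four parallel counter assays; inactive = the rest.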 The set was probably picked from earlier hits. A selection follows.

Legend:
[1] = cAMP induction in EP2, EP4, beta2-AR and parental cells, confirmation, counter-screen for EP2 modulator project, cell-based, five parallel assays, C6 glioma, HEK293 (AID 1080); details: cAMP HTRF induction
[2] = target: Prostaglandin E2 receptor EP2 subtype (Homo sapiens) (UniProt P43116); assay: as above; details: cAMP HTRF induction, stronger effect = higher value, screened at 20 µM (by protocol), percent of 1 uM PGE2 response, plus low (about EC15) PGE2 agonist
[3] = measured here: EP4 receptor counter-screen, percent of 1 uM PGE2 response, plus low (about EC15) PGE2 agonist
[4] = measured here: beta2 adrenergic HEK293 counter-screen
[5] = measured here: cAMP conditions counter-screen
[6] = measured here: parent C6 cells counter-screen

| SMILES | cAMP induction [1, 3] | cAMP induction [1, 4] | cAMP induction [1, 5] | cAMP induction [1, 6] | cAMP induction [2] |
| --- | --- | --- | --- | --- | --- |
| Cc1ccc(-n2c(SCC(=O)Nc3ccc4c(c3)OCO4)nnc2-c2ccoc2C)cc1 | 7.89% | -0.777% | -1.2% | -1.05% | 40.3% (inactive) |
| CCCc1cc(-c2n[nH]c(=S)n2Cc2ccccc2)cs1 | 1.9% | -7.59% | -4.47% | 1.74% | 37.8% (inactive) |
| Cc1nn2c(c1-c1ccccc1)N=C(c1ccco1)CC2c1ccccc1 (stereo not given) | -13.9% | -0.13% | 0.137% | 4.52% | 36.7% (inactive) |
| CCN1CCN(c2c(Cl)cccc2NC(=O)c2ccc(Br)o2)CC1 | 9.56% | -6.35% | 8.3% | 10.5% | 45.8% (inactive) |
| CCC(C)(C)c1ccc(OCC(=O)N(C)C)c(C(C)(C)CC)c1 | -18% | -18.7% | -1.65% | -11.3% | 18.5% (inactive) |
| CSc1nc2ccccc2c(=O)n1Cc1ccc(F)cc1 | 1.87% | 10% | -3.28% | 0.81% | 44.6% (inactive) |
| Cc1ccc(C(=O)c2c(NC(=O)c3ccncc3)sc3c2CCCC3)cc1 | 4.56% | -17.1% | 0.45% | 3.43% | 54.2% (active) |
| CC(C)(C)c1nc2ccccc2c(=O)n1N1C(=O)c2ccccc2C1=O | -2.16% | 4.41% | 5.06% | 3.57% | 36.9% (inactive) |
| O=c1cc(N2CCCCC2)c(-c2ccccc2)nn1Cc1cccc(F)c1 | -7.11% | -13% | 3.15% | 3.46% | 79.6% (active) |
| Cc1cc(C#N)c(SCC(N)=O)nc1-c1ccc(F)cc1 | 9.53% | 7.22% | 2.14% | -4.05% | 50.9% (active) |
| CC(=O)c1ccc2c(c1)c1ccccc1n2CC(C)C | 8.49% | 0.833% | 9.82% | 9.42% | 58.9% (active) |
| CCOC(=O)c1c(N)nn(C(=O)c2ccccc2)c1-c1ccccc1 | -2.57% | -8.03% | 0.963% | -2.53% | 53.3% (active) |
| COc1c2c(cc3occ(-c4ccc5c(c4)OCO5)c(=O)c13)OC(C)(C)C=C2 | -0.877% | -13.4% | 2.3% | 4.12% | 46.1% (inactive) |
| CCc1ccccc1NC(=O)/C(=C/c1ccccc1)c1ccccc1 | -11.7% | 34% | -0.563% | -0.623% | 53.6% (inactive) |
| O=C(COC(=O)c1ccccc1)Nc1ccccc1Sc1ccccc1 | 5.14% | -16.3% | -4.67% | -4.62% | 66.8% (active) |
| COc1ccccc1NC(=O)CSc1nnc(Cn2nnc(-c3ccccc3)n2)n1-c1ccccc1 | -5.84% | -2.51% | 2.46% | 3.99% | 61.9% (active) |
| CCOC(=O)c1c(C2CC2)csc1NC(=O)CSCc1c(C)noc1C | -15.3% | -5.42% | -2.02% | 2.56% | 48.8% (inactive) |
| O=C(CN1CCCCC1)N1c2ccccc2Sc2ccc(C(F)(F)F)cc21 | -11.3% | -1.41% | -5.21% | -5.14% | 47.3% (inactive) |
| COc1ccc(C)c(Cn2c(-c3nonc3N)nc3ccccc32)c1 | 4.7% | -6.52% | 1.9% | 1.52% | 69.6% (active) |
| CC[C@@H]1Cc2cc(O)ccc2C2=C1c1ccc(O)cc1C[C@H]2CC | -0.0767% | -11.7% | 6.45% | 2.02% | 34.5% (inactive) |
| CSc1ncnc2sc(C)c(C)c12 | 5.89% | 2.78% | 5.03% | 0.0167% | 42.1% (inactive) |
| CCOC(=O)C(CC)Sc1ncnc2c1nnn2-c1ccc(F)cc1 (stereo not given) | -7.74% | 17% | 0.993% | 2.03% | 50.7% (active) |
| FC(F)(F)c1cccc(-c2cc3ccccc3nc2N2CCCC2)c1 | 17.7% | -13% | -2.73% | -3.28% | 52.7% (active) |
| CC1(C)Cc2nc3sc4c(SCC(=O)NC(c5ccccc5)c5ccccc5)ncnc4c3cc2CO1 | 71.8% | 71.7% | 70.8% | 70% | 68.6% (inactive) |
| Cc1cc(NC(=O)CN2CCCC(C)C2)n(-c2nc3ccccc3s2)n1 (stereo not given) | 16.2% | 6.5% | -2.07% | -6.69% | 50.7% (active) |
| O=c1c2ccccc2c(-c2ccc(Br)cc2)nn1Cc1ccccc1 | 4.3% | 8.28% | -3.64% | 0.753% | 72.8% (active) |

| SMILES | cAMP induction [1, 3] | cAMP induction [1, 4] | cAMP induction [1, 5] | cAMP induction [1, 6] | cAMP induction [2] |
| --- | --- | --- | --- | --- | --- |
| O=C(Nc1ccccc1N1CCCCC1)c1cccc(F)c1 | 20.9% | -8.46% | -6.32% | -1.46% | 54.4% (active) |
| CC(C)Oc1ccc(Cc2n[nH]c(=S)n2Cc2ccccc2)cc1Cl | -4.47% | -10.4% | 0.63% | 2.28% | 40% (inactive) |
| CCOCC(=O)Nc1sc2c(c1C(=O)OCC)CCCC2 | -16% | 3.07% | 3.98% | 1.75% | 40.6% (inactive) |
| O=C(Nc1ccccc1N1CCCCC1)c1ccc2nccnc2c1 | -20.6% | -12.3% | -1.35% | -3.85% | 56.9% (active) |
| O=c1[nH]c(CSc2ncc(-c3ccc(F)cc3)n2Cc2ccco2)nc2ccccc12 | -12.9% | -5.45% | -6.27% | -5.69% | 39.9% (inactive) |
| CCCCOc1ccc(-c2nnc(-c3ccco3)o2)cc1 | -1.8% | -7.34% | 3.34% | 3.09% | 50.4% (active) |
| Cc1ccc(Nc2cc(C)nc3c(C)ccc([N+](=O)[O-])c23)cc1 | -1.3% | 15.4% | 0.53% | -0.713% | 57.4% (active) |
| Cc1ccccc1C(=O)Nc1ccccc1Sc1ccccc1 | -6.34% | -0.06% | -1.62% | -1.24% | 73.7% (active) |
| CCOC(=O)C1=C(CN2CCc3ccccc32)NC(=O)NC1c1ccc(Cl)cc1 (stereo not given) | -13% | -5.75% | -12.2% | -1.26% | 42.4% (inactive) |
| CC1(C)CC2CC(C)(CN2c2ncnc3ccc(Br)cc23)C1 (stereo not given) | -0.537% | -0.287% | 6.56% | 5.43% | 25.7% (inactive) |
| COC(=O)CSc1nc2c(c(C3CC=CCC3)c1C#N)CCC2 (stereo not given) | 1.11% | 7.56% | 3.4% | 4.46% | 69.8% (active) |
| COC(=O)c1sc2[nH]c(=S)n(N)c(=O)c2c1C | 68.1% | 67.4% | 67.6% | 66.3% | 70.6% (inactive) |
| O=c1c2ccccc2nc2n1C1(CCCCC1)Cc1ccccc1-2 | -3.33% | -1.27% | 0.00333% | -4.35% | 55.1% (active) |
| Cc1ccccc1-c1n[nH]c(=S)n1/N=C/c1ccc(-c2ccccc2Br)o1 | 18.4% | 14.3% | 22.4% | 19.4% | 57.9% (active) |
| Cc1cccc(Cn2c(N3CCN(c4ccccc4)CC3)nc3c2c(=O)n(C)c(=O)n3C)c1 | -5.29% | -6.91% | 5.21% | 1.06% | 54.8% (active) |
| CC1CCN(c2nc3c(c(=O)[nH]c(=O)n3C)n2CCCc2ccccc2)CC1 | 4.8% | -2.72% | -1.35% | -0.403% | 42.2% (inactive) |
| Cc1cccc2cc(CN(Cc3cccs3)C(c3nnnn3C3CCCC3)C(C)C)c(=O)[nH]c12 (stereo not given) | -2.3% | -6.33% | 1.55% | 3.32% | 59.5% (active) |
| NC(=O)COc1ccc(C23CC4CC(CC(C4)C2)C3)cc1 | -2.42% | -18.4% | 7.34% | -0.99% | 64.6% (active) |
| Cc1nc2ccccc2c(-c2ccccc2)c1C(=O)c1ccccc1 | 2.31% | 4.97% | -6.03% | -0.11% | 88.9% (active) |
| CC(C)NC(=S)NN=C1CCCCCCCCCCC1 | 1.01% | 7.6% | 2.87% | -7.59% | 54.8% (active) |
| Oc1ccc(/C=N/N(Cc2ccccc2)c2ccccc2)cc1 | -13.7% | -14.9% | -0.103% | 2.51% | 55.2% (active) |
| O=c1c2ccccc2c(-c2ccccc2)nn1Cc1ccccc1 | 1.05% | 4.51% | -1.54% | -0.867% | 78% (active) |
| CN(C)Cc1ccc(F)cc1Sc1cc(Cl)ccc1Cl | -1.47% | -10.1% | -3.1% | 2.77% | 45.2% (inactive) |
| CCCCCn1c(SCCC(C)C)nc2c1c(=O)[nH]c(=O)n2C | -16.3% | -18.1% | 1.4% | -0.767% | 59.3% (active) |
| CCOc1ccc(NC(=O)CSc2ncnc3c2sc2ccccc23)cc1 | 80.8% | 81.1% | 79.9% | 80.1% | 77.7% (inactive) |
| COC(=O)C1=C(C)N(C)C(C)=C(C(=O)OC)C1c1cccc(Br)c1 | -5.89% | 5.82% | -5.28% | 1.49% | 46% (inactive) |
